Data as given in PubChem BioAssay (NCI).
This is part of a sample that, as a whole, favours compounds with a hit. Of some 79,000 tested, about 15% had one in any assay. Values without a mark were called inactive. The source made the active and inactive calls. Rule as the data show it: active = growth inhibition above about 70%; inactive = the rest.

Columns and labels:
[1] = NCI Yeast Anticancer Drug Screen. Data for the rad50 strain (AID 155);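 also: 0% = growth of vehicle-only cultures of the same strain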; details: S. cerevisiae rad50 strain growth inhibition; at 50.0 µM; hits give high values
Outline: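 Yeast carrying a defined DNA repair defect were exposed to test compounds, and growth was compared with vehicle-treated controls to give percent inhibition.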

[2] = NCI Yeast Anticancer Drug Screen. Data for the mec2-1 strain (AID 157); details: S. cerevisiae mec2-1 strain, at 50.0 µM, hits give high values
Outline: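 Readout is yeast growth inhibition, normalised to vehicle-treated controls, in the mec2-1 strain exposed to compound.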

[3] = NCI Yeast Anticancer Drug Screen. Data for the sgs1 mgt1 strain (AID 161);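 also: 0% = growth of cultures given vehicle only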; details: S. cerevisiae sgs1 mgt1 strain, at 50.0 µM, hits give high values
Outline: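 This yeast growth screen uses a strain with defined DNA-repair lesions; compound-treated growth is compared with vehicle-treated growth.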

[4] = NCI Yeast Anticancer Drug Screen. Data for the cln2 rad14 strain (AID 165);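 also: 0% = growth equal to vehicle treated cultures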; details: S. cerevisiae cln2 rad14 strain, at 50.0 µM, hits give high values
Outline: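 Relative to vehicle controls, growth inhibition of compound-treated cln2 rad14 yeast was recorded.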

[5] = NCI Yeast Anticancer Drug Screen. Data for the bub3 strain (AID 167); details: S. cerevisiae bub3 mutant strain, at 50.0 µM, hits give high values
Outline: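 Compounds were applied to a genetically altered yeast strain carrying a cell-cycle control defect. Growth inhibition was scored against vehicle-treated controls.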

[6] = NCI Yeast Anticancer Drug Screen. Data for the mlh1 rad18 strain (AID 175); details: S. cerevisiae mlh1 rad18 strain growth inhibition; at 50.0 µM; hits give high values
Outline: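 Test agents were incubated with a yeast strain of defined genotype (DNA damage repair defect). Inhibition of growth was derived by comparison with vehicle-exposed cultures.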

Structure (SMILES) | growth inhibition [1] | growth inhibition [2] | growth inhibition [3] | growth inhibition [4] | growth inhibition [5] | growth inhibition [6]
Cc1cc(C)nc(NS(=O)(=O)c2ccc(Nc3c4ccccc4nc4c(C(=O)Nc5ccc(S(=O)(=O)Nc6cc(C)on6)cc5)cccc34)cc2)n1 | 28.8% | 17.6% | 32.2% | 31.7% | 11.4% | 38.9%
O=C(Nc1ccc(Cc2ccc(NC(=O)Nc3nc4ccccc4s3)cc2)cc1)Nc1nc2ccccc2s1 | -5.15% | -17.4% | -2.25% | 19.2% | 21.6% | -4.5%
CCCCC1=CC1(C#N)[N+](=O)[O-] (configuration not stated) | 33.4% | 11.5% | 20.5% | 21.6% | 17.3% | 27.8%
N#C/C(=C/c1cccc([N+](=O)[O-])c1)C(=O)O | 38% | 10.6% | 22.6% | 12.9% | 15.8% | 38%
CCCCCCCCCCCCCCCCC1=CC(=O)C=C(OC)C1=O | 13.4% | 1.45% | 23.4% | -36% | -0.15% | 15.6%
O=C(Nc1ccc(Cl)cc1)C(=O)C1=C(O)c2ccccc2OC1 | 16.9% | -5.95% | -12.3% | 11.4% | -4.95% | 9.15%
[N-]=[N+]=C(C(=O)OCC#CCOC(=O)C(=[N+]=[N-])S(=O)(=O)c1ccccc1)S(=O)(=O)c1ccccc1 | -8.95% | -20.6% | 12.8% | -31.6% | -8.95% | -17.1%
COc1cccc(C2NC(=O)c3c(n[nH]c3N)S2)c1O (configuration not stated) | -14.8% | -43.4% | -10.5% | -6.55% | 5.85% | -40.1%
C=C(C)C12CC3CC(/C(=N/O)C(C1)/C3=N\O)[C@@]2(C)O (some centres not stated) | -31.8% | -34.8% | -46% | -8.2% | -26.9% | -59%
C[C@H]1C(=O)CCC2[C@]3(C)CC4OC(=O)C5(CC[C@@]6(C)CCC(C)(C)CC6C45C)C3CC[C@@]21C (some centres not stated) | -0.7% | -7.25% | -25.9% | -3.65% | -34.9% | -15%
CN(/N=C/C=N/N(C)C1=NCCCCN1)C1=NCCCCN1 | -13.6% | -11.3% | -22.2% | 0.7% | 7.55% | -11.8%
C=C1CCc2occ(C)c2C2C1C1=C(CC(C)C1=O)C1OC12C (configuration not stated) | 14.9% | 11.1% | -2.75% | -22.8% | 12.4% | 10.2%
O=C(CCCCCCCCC(=O)c1ccc2ccccc2c1O)c1ccc2ccccc2c1O | -24.4% | -22.1% | -12.8% | 15% | -10.4% | -11.8%
O=C(O)C(=O)c1ccc(O)cc1O | -1.6% | 2.6% | -8.15% | -35.9% | 1.85% | 14.9%
CC(=O)OC1CC23CCC(=O)C2(CC3)C1 (configuration not stated) | 19.9% | -5.8% | 1.85% | -30.1% | 8.3% | -11%
c1cc(-c2nnc(-c3ccncc3)s2)ccn1 | 6.2% | -1.35% | -9.25% | 32.5% | 14.5% | -8.15%
OCCCOc1ccc2ccccc2c1 | 21.4% | 10.2% | 28.4% | 3.95% | -7.25% | 9.85%
Cc1cccc2c(NCCC[N+](C)(C)[O-])c3c([N+](=O)[O-])ccc(C)c3nc12 | 54.1% | -14.3% | 43.8% | 2.8% | -3.1% | 43%
O=C(CN1C(=O)c2ccccc2C1=O)NCCO | -26.8% | -29.1% | -11.8% | -11.7% | -29.1% | -17.2%

Structure (SMILES) | growth inhibition [1] | growth inhibition [2] | growth inhibition [3] | growth inhibition [4] | growth inhibition [5] | growth inhibition [6]
CNc1nnnn1-c1ccccc1C | -10.8% | -3.55% | -10.8% | -86.5% | -4.05% | -8.05%
COc1ccc(N=C(N)N2CCCc3ccccc32)cc1 | -5.25% | 17.9% | 0.55% | -84.9% | 1.4% | 0.4%
CCOC(=O)C(C(=O)OCC)(C(=O)C(F)(F)C(F)(F)C(F)(F)C(F)(F)C(=O)C(C(=O)OCC)(C(=O)OCC)c1ccccc1)c1ccccc1 | 3.75% | 0% | -3.7% | -10.6% | 7.75% | 11.1%
Cc1cc(=O)c(C#N)c(C)o1 | 6.65% | 10.2% | 19.4% | -2.7% | -1.95% | 10%
COc1ccc2c(c1)CCCN2C(N)=Nc1ccc([N+](=O)[O-])cc1 | -4.2% | -4.4% | -1.45% | -55.8% | -1.95% | -7.7%
CCOC(=O)C(=[N+]=[N-])C(O)C1OC(c2ccccc2)OCC1O (configuration not stated) | 12.8% | 18.1% | 18.9% | 22.1% | 9.15% | 24.7%
CCN(Cc1cccc(S(=O)(=O)O)c1)c1ccc(C(=C2C=CC(=[N+](CC)Cc3cccc(S(=O)(=O)O)c3)C=C2)c2ccc(O)cc2S(=O)(=O)O)cc1 | -115% | -127% | -71.2% | -110% | -136% | -137%
C/C(=C\C(=O)c1ccccc1)c1ccccc1 | 17.3% | -5.8% | -20.9% | -16.6% | 12.2% | 57%
Fc1ccc(CN2COc3c(ccc4cccnc34)C2)c(F)c1 | 57.6% | 43.6% | 57.1% | 29.6% | 49% | 52.2%
ClC1CCCCC1 | -12.8% | -2.55% | -0.35% | -7.95% | -7.2% | -31.2%
CNC(=O)Nc1cc(C)ccc1Cl | -0.9% | -6.05% | -8.55% | -70% | 1.15% | -6.7%
CO[Si](C)(C)OC | -6.65% | -32% | -7.15% | 0.3% | -6.15% | -13.9%
O=C(c1ccc2c(c1)no[n+]2[O-])N(CCO)CCO | 58.8% | 8.45% | 47.1% | 92.5% (active) | 28.4% | 19.9%
O=c1[nH]c2cc(Cl)ccc2nc1/C=C(\O)c1ccc([N+](=O)[O-])cc1 | 25.6% | 21.8% | 37.4% | 7.85% | 6.55% | 54%
CCC[n+]1cccc(C#N)c1 | 6.15% | 5.4% | -7.35% | -24.9% | -4.2% | 22.2%
COC(=O)C1CC2c3[nH]c4ccccc4c3CCN2C1 (configuration not stated) | -4.85% | -8.25% | -17.1% | -11.4% | -4.1% | -10.5%
O=C(OCC1OC(n2ccc(=O)[nH]c2=O)C(F)C1OC(=O)c1ccccc1)c1ccccc1 (configuration not stated) | 24.1% | 4.3% | 8.6% | 17.7% | 7.15% | 2.3%
CC[N+]1(C)CCOCC1 | -13.7% | 3.35% | -8.65% | -21.9% | -5.2% | -8.15%
